From PubChem BioAssay (Tox21)
Inconclusive results are not listed. Active and inactive are the calls of the source. Unless noted, calls come from the whole dose curve; as a rule, active = well fitted curve in the direction sought with a large enough effect in the repeat runs; inconclusive = weak or mixed curves; inactive = flat fitted curve, though single readings scatter. Non-standard residues stand in square brackets, D forms with d. Residues, ends and D or L forms follow the SMILES beside them. Orn = NCCC[C@H](N)C(=O)O

Experiments:
[1] = qHTS assay to test for compound auto fluorescence at 535 nm (green) in HEK293 cells (AID 720680)
[2] = qHTS assay to test for compound auto fluorescence at 460 nm (blue) in HEK293 cell free culture (AID 720681)
Summary of the method: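 Compounds were added to cell-free DMEM with 10% FBS and fluorescence read directly. The blue channel used 405 nm excitation and 460 nm emission, with triamterene as the reference fluorophore.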

[3] = qHTS assay to test for compound auto fluorescence at 535 nm (green) in HEK293 cell free culture (AID 720682)
Summary of the method: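 Fluorescein serves as the green reference fluorophore; each compound's intrinsic emission at 535 nm (excitation 485 nm) is reported as an equivalent amount of that dye, measured in serum-containing DMEM without cells.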

[4] = qHTS assay to test for compound auto fluorescence at 590 nm (red) in HEK293 cell free culture (AID 720683)
Summary of the method: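 Cell-free wells of DMEM with 10% FBS received compound, and intrinsic fluorescence was read at excitation/emission 540/590 nm. Values expressed as equivalence to Rose Bengal sodium.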

[5] = qHTS assay to test for compound auto fluorescence at 590 nm (red) in HepG2 cell free culture (AID 720684)
Summary of the method: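 Auto fluorescence equivalency versus Rose Bengal sodium, red channel Ex/Em 540/590 nm; compounds in cell-free MEM/10% FBS; DMSO vehicle control.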

[6] = qHTS assay to test for compound auto fluorescence at 460 nm (blue) in HepG2 cell free culture (AID 720685)
Summary of the method: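 Cell-free plates of MEM plus 10% FBS received 23 nL compound or DMSO vehicle; blue-channel (405/460 nm) intensity scored against triamterene as reference fluorophore.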

[7] = qHTS assay to test for compound auto fluorescence at 535 nm (green) in HepG2 cell free culture (AID 720686)
[8] = qHTS assay to test for compound auto fluorescence at 460 nm (blue) in HepG2 cells (AID 720687)
Summary of the method: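 HepG2 cells in MEM with 10% FBS, attached overnight at 37 C, were exposed to compound or DMSO for 1 hr at 37 C, 5% CO2. Blue fluorescence was read at 405/460 nm, with triamterene as reference fluorophore.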

[9] = biological target: Glucocorticoid receptor (Homo sapiens) (UniProt P04150); assay: qHTS assay to identify small molecule antagonists of the glucocorticoid receptor (GR) signaling pathway (AID 720692; active = well fitted inhibition curve with a large enough effect in the signal ratio in the repeat runs, not every such curve was filed as active; the % refers to the signal ratio)
Summary of the method: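 Antagonism was scored as loss of dexamethasone-driven (5 nM final) reporter signal in HeLa cells bearing a glucocorticoid response element–beta-lactamase construct, after 18 h compound exposure at 37 C and 2 h FRET substrate loading.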

[10] = biological target: Glucocorticoid receptor (Homo sapiens) (UniProt P04150); assay: qHTS assay to identify small molecule agonists of the glucocorticoid receptor (GR) signaling pathway (AID 720691; active = well fitted activation curve with a large enough effect in the signal ratio in the repeat runs, not every such curve was filed as active; the % refers to the signal ratio); details: GR-bla HeLa, beta-lactamase reporter ratio, 18 h; activation: at 62.4 µM (top of the series)
Summary of the method: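 Steps: seed GR-bla HeLa cells, incubate 4 h at 37 C/5% CO2; pin-transfer DMSO-dissolved compounds; incubate 18 h at 37 C; add LiveBLAzer B/G FRET substrate; after 2 h at room temperature, measure fluorescence.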

Measured: Potency

Glucocorticoid receptor (Homo sapiens), sequence (P04150 whole entry, looked up): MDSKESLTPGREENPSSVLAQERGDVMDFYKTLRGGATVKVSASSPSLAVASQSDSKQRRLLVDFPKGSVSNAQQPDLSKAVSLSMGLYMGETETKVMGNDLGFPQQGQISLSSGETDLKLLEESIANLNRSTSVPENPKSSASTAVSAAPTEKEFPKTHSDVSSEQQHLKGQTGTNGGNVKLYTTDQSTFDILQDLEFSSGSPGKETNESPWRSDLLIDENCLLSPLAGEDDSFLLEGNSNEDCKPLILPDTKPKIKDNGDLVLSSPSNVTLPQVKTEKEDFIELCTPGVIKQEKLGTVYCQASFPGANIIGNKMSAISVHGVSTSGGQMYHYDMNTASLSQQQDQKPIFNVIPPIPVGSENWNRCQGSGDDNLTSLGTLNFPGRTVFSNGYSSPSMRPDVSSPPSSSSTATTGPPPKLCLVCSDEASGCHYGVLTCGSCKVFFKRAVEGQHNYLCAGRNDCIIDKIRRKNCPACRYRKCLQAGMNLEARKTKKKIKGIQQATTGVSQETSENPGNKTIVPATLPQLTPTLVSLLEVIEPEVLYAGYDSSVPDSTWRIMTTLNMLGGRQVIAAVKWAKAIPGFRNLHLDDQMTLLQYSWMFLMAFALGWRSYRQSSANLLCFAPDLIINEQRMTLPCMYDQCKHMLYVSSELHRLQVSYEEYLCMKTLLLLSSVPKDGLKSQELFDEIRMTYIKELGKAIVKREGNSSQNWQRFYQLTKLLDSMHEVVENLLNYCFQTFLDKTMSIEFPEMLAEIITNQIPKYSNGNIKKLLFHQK

CC(C)C[C@H](NC(=O)[C@@H](COC(C)(C)C)NC(=O)[C@H](Cc1ccc(O)cc1)NC(=O)[C@H](CO)NC(=O)[C@H](Cc1c[nH]c2ccccc12)NC(=O)[C@H](Cc1cnc[nH]1)NC(=O)[C@@H]1CCC(=O)N1)C(=O)N[C@@H](CCCN=C(N)N)C(=O)N1CCC[C@H]1C(=O)NNC(N)=O
not listed: [10]
inactive: all other assays above

O=C1c2ccccc2CN2C(=O)c3ccccc3CN12
not listed: [7]
inactive: all other assays above

N[C@H](CO)C(=O)O
not listed: [7] | [9]
inactive: all other assays above

O=C1c2ccccc2C(=O)C1c1ccc(F)cc1
not listed: [8]
inactive: all other assays above

N[C@@H](Cc1cnc[nH]1)C(=O)O
not listed: [7]
inactive: all other assays above

CCCCCCCCCCCCCC(=O)OCC(COP(=O)([O-])OCC[N+](C)(C)C)OC(=O)CCCCCCCCCCCCC (stereo not drawn)
not listed: [7]
inactive: all other assays above

NC(=O)[C@@H]1CCCN1C(=O)[C@H](Cc1cnc[nH]1)NC(=O)[C@@H]1CCC(=O)N1
not listed: [8]
inactive: all other assays above

O=C(O)/C=C/C(=O)Nc1ccc(S(=O)(=O)Nc2nccs2)cc1
not listed: [8]
inactive: all other assays above

FC(F)(F)C(F)(F)C(F)(F)C(F)(F)C(F)(F)F
not listed: [7] | [9] | [10]
inactive: all other assays above

CSCCC(N)C(=O)O (stereo not drawn)
not listed: [8]
inactive: all other assays above

CO[C@H]1C[C@@H]2CC[C@@H](C)[C@@](O)(O2)C(=O)C(=O)N2CCCC[C@H]2C(=O)O[C@H]([C@H](C)C[C@@H]2CC[C@@H](O)[C@H](OC)C2)CC(=O)[C@H](C)C=C(C)[C@@H](O)[C@@H](OC)C(=O)[C@H](C)C[C@H](C)/C=C/C=CC=C1C
not listed: [7] | [9] | [10]
inactive: all other assays above

CNCCC=C1c2ccccc2CCc2ccccc21
not listed: [7] | [10]
inactive: all other assays above

C[Se]CC[C@H](N)C(=O)O
not listed: [8]
inactive: all other assays above

C=CC[N@@+]12CC[C@@]34c5ccccc5N5/C=C6/[C@H]7C[C@H]8[C@@]9(CC[N@@+]8(CC=C)C/C7=C/CO)c7ccccc7N(/C=C(/[C@@H](C[C@@H]31)/C(=C\CO)C2)[C@H]54)[C@@H]69
not listed: [10]
inactive: all other assays above

CC(=O)OCC1=C(C(=O)O)N2C(=O)[C@@H](NC(=O)Cc3ccccc3)[C@H]2SC1
not listed: [8]
inactive: all other assays above

O=C(O)c1cc(=O)c2c3nc4ccccc4oc-3cc(=O)c2[nH]1
not listed: [8] | [9]
inactive: all other assays above

C/C(=C(/CCO)SSCC1CCCO1)N(C=O)Cc1cnc(C)nc1N (stereo not drawn)
not listed: [10]
inactive: all other assays above

CCSCC
not listed: [7]
inactive: all other assays above

COc1c(Br)cc(Br)c(C)c1Br
not listed: [8] | [9]
inactive: all other assays above

CC(C)C[C@@H]1NC(=O)[C@H](CCCN)NC(=O)[C@H](C(C)C)NC(=O)[C@@H]2CCCN2C(=O)[C@@H](Cc2ccccc2)NC(=O)[C@H](CC(C)C)NC(=O)[C@H](CCCN)NC(=O)[C@H](C(C)C)NC(=O)[C@@H]2CCCN2C(=O)[C@@H](Cc2ccccc2)NC1=O (cyclo(V[Orn]L[dF]PV[Orn]L[dF]P))
not listed: [7] | [9] | [10]
inactive: all other assays above

NC(=O)[C@H]1O[C@@H](O)[C@H](O)[C@@H](O)[C@@H]1O
not listed: [7] | [10]
inactive: all other assays above
